From PubChem BioAssay (EPA / NIEHS)
Results filed as inconclusive are left out. Active and inactive are the calls of the source. How the source made its calls, unless noted: active means hit-call score of the fitted dose curve at least 0.9, where 1 is the maximum; inactive means score below 0.9.

Experiments:
[1] = BSK_3C_TissueFactor: BioMAP Diversity Plus: 3C Assay for Tissue Factor Biomarker Activity (AID 2282997); details: BioMAP 3C HUVEC, tissue factor biomarker readout; actives raise or lower the signal
Summary of the method: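 Values derive from bidirectional curve fitting against DMSO of Tissue Factor ELISA signals, taken 24 h after dosing primary human umbilical vein endothelial cells.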

[2] = BSK_3C_VCAM1: BioMAP Diversity Plus: 3C Assay for Vascular cell adhesion molecule 1 (VCAM1) Biomarker Activity (AID 2282999); details: BioMAP 3C HUVEC, VCAM1 ELISA, cytokine-stimulated; actives raise or lower the signal
Summary of the method: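 Human umbilical vein endothelial cells were dosed with compound for 24 h, after which cell-surface VCAM-1 was quantified by ELISA. Bidirectional curve fitting used DMSO as negative control and activity baseline.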

[3] = BSK_3C_Proliferation: Cell Proliferation Assessment in the BioMAP Diversity Plus: 3C Assay (AID 2283006); details: primary human endothelial cells (HUVEC);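 on AC50: potency may reflect either rise or fall in cell number versus DMSO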
Summary of the method: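 Human umbilical vein endothelial cells were grown sub-confluent and exposed to chemical for 48 h, then fixed with 10% TCA and stained with 0.1% sulforhodamine B; absorbance at 560 nm gave relative cell number, fitted bidirectionally against DMSO baseline.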

[4] = read-out: E-selectin (Homo sapiens) (UniProt P16581); experiment: BSK_3C_Eselectin: BioMAP Diversity Plus: 3C Assay for Eselectin Biomarker Activity (AID 2283015); details: primary human endothelial cells (HUVEC); actives raise or lower the signal;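 on outcome: cell surface E-selectin protein quantified by ELISA 24 h after dosing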
Summary of the method: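 Human vascular endothelium from umbilical vein is exposed to test chemicals for 24 h. E-selectin levels are read by ELISA and compared with DMSO controls.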

[5] = read-out: Interleukin-1 alpha (IL1a), IL1A (gene 3552); experiment: BSK_BE3C_IL1a: BioMAP Diversity Plus: BE3C Assay for Interleukin-1 alpha (IL1a) Biomarker Activity (AID 2283016); details: primary human bronchial epithelial cells; actives raise or lower the signal
Summary of the method: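 Human primary bronchial epithelial cells (BE3C system) were dosed with compound and IL-1a measured by ELISA 24 h later. Activity was fitted bidirectionally against DMSO baseline; cytotoxicity was tracked in parallel cultures by SRB total-protein staining.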

[6] = read-out: Human Leukocyte Antigen - DR isotype (HLADR), HLA-DRA (gene 3122); experiment: BSK_3C_HLADR: BioMAP Diversity Plus: 3C Assay for Human Leukocyte Antigen - DR isotype (HLADR) Biomarker Activity (AID 2283019); details: primary human endothelial cells (HUVEC); actives raise or lower the signal;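 on outcome: ELISA of cell-surface HLA-DR on HUVEC 24 h after dosing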
Summary of the method: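 Endothelial cells from human umbilical vein are treated with test chemical; after 24 h, HLA-DR levels are measured by ELISA. Data are fitted in both directions using DMSO as the baseline.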

[7] = read-out: Urokinase-type plasminogen activator receptor (uPAR), PLAUR (gene 5329); experiment: BSK_4H_uPAR: BioMAP Diversity Plus: 4H Assay for Urokinase-type plasminogen activator receptor (uPAR) Biomarker Activity (AID 2283030); details: primary human endothelial cells (HUVEC); actives raise or lower the signal
Summary of the method: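 Chemicals are dosed onto human vascular endothelial primary cells (umbilical vein). After 24 h, uPAR is read by ELISA. Gain or loss of signal is fitted relative to DMSO.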

[8] = read-out: Plasminogen activator inhibitor-1 (PAI1), SERPINE1 (gene 5054); experiment: BSK_BE3C_PAI1: BioMAP Diversity Plus: BE3C Assay for Plasminogen activator inhibitor-1 (PAI1) Biomarker Activity (AID 2283037); details: primary human bronchial epithelial cells; actives raise or lower the signal
Summary of the method: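 Human primary bronchial epithelial cells were exposed to chemical for 24 h, then PAI-1 was quantified by ELISA. Activity was fitted bidirectionally relative to the DMSO negative control baseline.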

[9] = read-out: Human Leukocyte Antigen - DR isotype (HLADR), HLA-DRA (gene 3122); experiment: BSK_CASM3C_HLADR: BioMAP Diversity Plus: CASM3C Assay for Human Leukocyte Antigen - DR isotype (HLADR) Biomarker Activity (AID 2283043); details: primary human coronary artery smooth muscle cells; actives raise or lower the signal;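 further: cell-surface HLA-DR protein level quantified by ELISA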
[10] = read-out: Thrombomodulin, THBD (gene 7056); experiment: BSK_CASM3C_Thrombomodulin: BioMAP Diversity Plus: CASM3C Assay for Thrombomodulin Biomarker Activity (AID 2283051); details: primary human coronary artery smooth muscle cells; actives raise or lower the signal;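 further: thrombomodulin protein level measured by ELISA 24 h after dosing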
[11] = read-out: Vascular cell adhesion molecule 1 (VCAM1), VCAM1 (gene 7412); experiment: BSK_CASM3C_VCAM1: BioMAP Diversity Plus: CASM3C Assay for Vascular cell adhesion molecule 1 (VCAM1) Biomarker Activity (AID 2283055); details: primary human coronary artery smooth muscle cells; actives raise or lower the signal;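 further: VCAM-1 protein level quantified by ELISA on the cells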
[12] = read-out: TIMP metallopeptidase inhibitor 2 (TIMP2), TIMP2 (gene 7077); experiment: BSK_KF3CT_TIMP2: BioMAP Diversity Plus: KF3CT Assay for TIMP metallopeptidase inhibitor 2 (TIMP2) Biomarker Activity (AID 2283071); details: primary human keratinocytes with fibroblasts; actives raise or lower the signal
Summary of the method: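 Human primary keratinocyte/foreskin fibroblast co-culture dosed with chemical and sampled at 24 h. TIMP-2 levels quantified by ELISA; bidirectional fitting against DMSO negative control as baseline.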

[13] = read-out: Interleukin-1 alpha (IL1a), IL1A (gene 3552); experiment: BSK_LPS_IL1a: BioMAP Diversity Plus: LPS Assay for Interleukin-1 alpha (IL1a) Biomarker Activity (AID 2283080); details: primary human HUVEC with PBMC; actives raise or lower the signal
Summary of the method: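 Measured: IL-1 alpha via ELISA at 24 h in LPS-activated human umbilical vein endothelium–PBMC co-culture. Baseline: DMSO, bidirectional fitting.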

[14] = BSK_LPS_PGE2: BioMAP Diversity Plus: LPS Assay for Prostaglandin E2 (PGE2) Biomarker Activity (AID 2283082); details: primary human HUVEC with PBMC; actives raise or lower the signal;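 on AC50: secreted prostaglandin E2 measured by ELISA in LPS-stimulated co-culture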
Summary of the method: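 HUVEC plus PBMC co-culture stimulated with LPS; secreted PGE2 quantified by ELISA 24 h after chemical dosing. Activity fitted bidirectionally against DMSO as negative control and baseline; parallel SRB total-protein staining served as cytotoxicity check.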

[15] = read-out: CD38, CD38 (gene 952); experiment: BSK_SAg_CD38: BioMAP Diversity Plus: SAg Assay for CD38 Biomarker Activity (AID 2283087); details: primary human HUVEC with PBMC; actives raise or lower the signal
Summary of the method: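 Fluorescence ELISA of cell-surface CD38 served as the read-out, with either increase or decrease fitted against DMSO controls. Cells were a human umbilical vein endothelium plus PBMC co-culture under SEB/TSST-1 stimulation, measured 24 h after dosing.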

[16] = read-out: CD69, CD69 (gene 969); experiment: BSK_SAg_CD69: BioMAP Diversity Plus: SAg Assay for CD69 Biomarker Activity (AID 2283089); details: primary human HUVEC with PBMC; actives raise or lower the signal;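 on AC50: cell surface CD69 protein quantified by ELISA with fluorescence detection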
Summary of the method: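 Endothelial/PBMC co-culture; chemical added; 24 h incubation; CD69 ELISA with fluorescence detection; bidirectional fit vs DMSO.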

[17] = read-out: E-selectin (Homo sapiens) (UniProt P16581); experiment: BSK_SAg_Eselectin: BioMAP Diversity Plus: SAg Assay for Eselectin Biomarker Activity (AID 2283091); details: primary human HUVEC with PBMC; actives raise or lower the signal
Summary of the method: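 Primary human endothelial cells and peripheral blood mononuclear cells were co-cultured and exposed to chemical for 24 hours. E-selectin levels were then quantified by ELISA, with bidirectional curve fitting normalised to DMSO controls.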

[18] = CCTE_Harrill_HTTr_Viability_MCF7: CCTE's 6-hour Cell Viability Assessment for the High-Throughput Transcriptomics (HTTr) Platform, in MCF-7 cells cultured in DMEM + 10% fetal bovine serum, Harrill Lab (AID 2284010)
Summary of the method: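 Membrane integrity was scored by high-content imaging of propidium iodide dye exclusion after a 6 h exposure across an eight-point dilution series. Data were fitted bidirectionally relative to DMSO as negative control and baseline.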

[19] = CCTE_Harrill_HTTr_Apoptosis_MCF7: CCTE's 6-hour Apoptosis Assessment for the High-Throughput Transcriptomics (HTTr) Platform, in MCF-7 cells cultured in DMEM + 10% fetal bovine serum, Harrill Lab (AID 2284011)
Summary of the method: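 Cells are dosed with test chemicals at eight concentrations and imaged 6 hours later for caspase-3/7 activity using a green fluorogenic detection reagent. Activity is fitted in both directions against DMSO controls.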

[20] = target: Nuclear receptor subfamily 1 group I member 3 (Homo sapiens) (UniProt Q14994); experiment: ATG_CAR_TRANS: Attagene TRANS-FACTORIAL HepG2 Assay for human Constitutive Androstane Receptor (CAR) (AID 2282969; active means hit-call score of the fitted dose curve at least 0.9, where 1 is the maximum;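 further: activators raise reporter mRNA above DMSO so AC50 marks induction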); details: HepG2 Attagene TRANS-FACTORIAL CAR reporter
Sequence of Nuclear receptor subfamily 1 group I member 3 (Homo sapiens) (Q14994 whole entry, looked up, the tested form may be a part): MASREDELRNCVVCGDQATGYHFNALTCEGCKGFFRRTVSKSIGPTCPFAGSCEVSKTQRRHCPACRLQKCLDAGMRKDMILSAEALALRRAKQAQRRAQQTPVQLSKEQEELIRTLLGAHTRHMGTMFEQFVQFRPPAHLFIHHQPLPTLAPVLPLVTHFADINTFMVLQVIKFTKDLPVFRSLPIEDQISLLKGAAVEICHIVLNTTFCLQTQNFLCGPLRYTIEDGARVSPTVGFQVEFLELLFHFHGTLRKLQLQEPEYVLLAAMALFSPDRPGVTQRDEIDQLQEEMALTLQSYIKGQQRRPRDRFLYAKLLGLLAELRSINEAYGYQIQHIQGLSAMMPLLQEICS
Summary of the method: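 HepG2 cells transiently transfected with multiplexed GAL4-UAS reporter units expressing chimeric NR-Gal4 proteins; compound exposure 24 h. Reporter mRNA measured by RT-PCR, 6-FAM labelling, HpaI digestion and capillary electrophoresis; gain-of-signal fitted against DMSO baseline.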

Sequence of E-selectin (Homo sapiens) (P16581 whole entry, looked up): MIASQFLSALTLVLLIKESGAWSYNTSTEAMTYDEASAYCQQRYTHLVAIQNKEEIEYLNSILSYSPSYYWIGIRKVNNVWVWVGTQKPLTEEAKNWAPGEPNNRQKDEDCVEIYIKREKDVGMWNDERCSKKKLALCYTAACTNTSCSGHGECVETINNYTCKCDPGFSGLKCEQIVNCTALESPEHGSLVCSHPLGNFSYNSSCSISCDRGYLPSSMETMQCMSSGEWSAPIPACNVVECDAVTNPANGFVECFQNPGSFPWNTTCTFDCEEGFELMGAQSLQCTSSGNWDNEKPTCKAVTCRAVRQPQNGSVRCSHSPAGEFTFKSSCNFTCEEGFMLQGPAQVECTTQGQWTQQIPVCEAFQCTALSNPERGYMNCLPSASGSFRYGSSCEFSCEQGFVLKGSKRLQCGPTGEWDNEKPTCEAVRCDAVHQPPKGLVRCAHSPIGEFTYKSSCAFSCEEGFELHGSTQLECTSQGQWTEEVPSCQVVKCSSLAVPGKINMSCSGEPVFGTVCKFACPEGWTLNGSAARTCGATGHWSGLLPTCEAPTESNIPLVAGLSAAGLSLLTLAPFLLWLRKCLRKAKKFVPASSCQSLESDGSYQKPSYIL

SMILES: O=[N+]([O-])c1ccc(Cl)cc1
- outcome [1]: inactive
- outcome [2]: inactive
- outcome [3]: inactive
- outcome [4]: inactive
- outcome [5]: inactive
- outcome [6]: inactive
- outcome [7]: inactive
- outcome [8]: inactive
- outcome [9]: inactive
- outcome [10]: inactive
- outcome [11]: inactive
- outcome [12]: inactive
- outcome [13]: inactive
- outcome [14]: inactive
- outcome [15]: inactive
- outcome [16]: inactive
- outcome [17]: inactive
- outcome [18]: inactive
- outcome [19]: inactive

SMILES: Cc1cc(C)c(C2=C(OC(=O)CC(C)(C)C)C3(CCCC3)OC2=O)c(C)c1
- outcome [20]: inactive

SMILES: C=CCN(CC=C)C(=O)C(Cl)Cl
- outcome [20]: inactive
- outcome [1]: inactive
- outcome [2]: inactive
- outcome [3]: inactive
- outcome [4]: inactive
- outcome [5]: inactive
- outcome [6]: inactive
- outcome [7]: inactive
- outcome [8]: inactive
- outcome [9]: inactive
- outcome [10]: inactive
- outcome [11]: inactive
- outcome [12]: inactive
- outcome [13]: inactive
- outcome [14]: inactive
- outcome [15]: inactive
- outcome [16]: inactive
- outcome [17]: inactive
- outcome [18]: inactive
- outcome [19]: inactive

SMILES: CN(N=O)c1ccccc1
- outcome [20]: inactive

SMILES: O=[N+]([O-])C=Cc1ccccc1
- outcome [20]: inactive
- AC50 [1]: 4.68 µM (active)
- AC50 [2]: 6.25 µM (active)
- AC50 [3]: 1.37 µM (active)
- AC50 [4]: 6.94 µM (active)
- AC50 [5]: 2.28 µM (active)
- AC50 [6]: 2.15 µM (active)
- AC50 [7]: 5.14 µM (active)
- outcome [8]: inactive
- AC50 [9]: 12.1 µM (active)
- AC50 [10]: 20 µM (active)
- AC50 [11]: 8.66 µM (active)
- AC50 [12]: 8.02 µM (active)
- AC50 [13]: 8.05 µM (active)
- AC50 [14]: 5.81 µM (active)
- AC50 [15]: 24.9 µM (active)
- AC50 [16]: 20 µM (active)
- AC50 [17]: 20 µM (active)

SMILES: SCc1ccco1
- outcome [20]: inactive

SMILES: CC(C)(Cl)Cl
- outcome [20]: inactive
- outcome [18]: inactive
- outcome [19]: inactive

SMILES: c1ccc(Nc2ccc3ccccc3c2)cc1
- outcome [20]: inactive
- AC50 [1]: 32.9 µM (active)
- AC50 [2]: 34.8 µM (active)
- AC50 [3]: 23.6 µM (active)
- AC50 [4]: 13.8 µM (active)
- AC50 [5]: 20 µM (active)
- AC50 [6]: 31.1 µM (active)
- AC50 [7]: 31.3 µM (active)
- AC50 [8]: 20 µM (active)
- outcome [9]: inactive
- AC50 [10]: 8.69 µM (active)
- outcome [11]: inactive
- AC50 [12]: 15.8 µM (active)
- outcome [13]: inactive
- AC50 [14]: 20 µM (active)
- outcome [15]: inactive
- outcome [16]: inactive
- outcome [17]: inactive
